# Target: PIP5KL1
# Assay: pooled miR-30 sensor sort-seq; sequence = guide strand
# Conditions: shRNA
# Further: reference of the scale not given here.
row,Sequence,sensor-assay potency score (higher = more potent)
1,TTTGATGTCATACCTCTCGGAG,-0.872
2,TAGCGCAGTGTCTTCCACAGGT,0.0204
3,TTGATGTCATACCTCTCGGAGA,-1.04
4,TTTGGGCTCTCGACTCTTCCGG,-0.891
5,TATCAGGAGGCTGTAATCCAGC,-1.11
6,TTGGGCTCTCGACTCTTCCGGG,-0.549
7,TAATCCAGCACGTTGAGCTCCC,-0.232
8,TGTCTTCCACAGGTGCTCCAGC,-0.631
9,TTGAGCTCCCGGAGGAAGGTGG,-0.608
10,TTGCGGAGCCCGTAGACTGTGG,-1.6
11,TACCTCTCGGAGATGCGGCCGG,-0.502
12,TATCCAGTTCCATCTGGCGGAG,-1.65

# Target: PITPNM3
# Assay: as above
# Conditions: shRNA
row,Sequence,sensor-assay potency score (higher = more potent)
1,TTCTCCTTGATGCTCGTCCAGT,-0.95
2,TATGTGATGCGACCACTGCTGT,-0.671
3,TTTGCTGAGACGCTTGCTGCTG,-0.757
4,TTACGAAGCCACTTCTCCCGGG,-0.085
5,TTCAGGTGAGAGACAAGCGAGA,-0.748
6,TTTGATGAAGCACTCCTGCATG,-0.502
7,TTCAGCAGCAATCACATCATTG,-1.64
8,TAGACAGAGATGTCCTTCGTGG,-0.052

# From the OligoGym collection
